Measured values published in PubChem BioAssay AID1259418 (Broad Institute, 2018).
Among all 3,400 compounds or so, about 840 (25%) were called active. Inconclusive results (about 11%) are left out. Not all results are given here. Entries with a potency or affinity are not part of this list. A number with no mark means an inactive call.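 How the source made its calls: active means fitted half-maximal concentration of signal decrease at or below twice the sample's top tested concentration; inconclusive means flat curve between -70 and -30 percent, or poor fit; inactive means flat within 30 percent, signal rise, or potency above limit.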

Assay: T. gondii growth inhibition with IFN-gamma, dose response, cell-based, ME49Luc, HeLa, luciferase, 72 h (AID 1259418)
Settings: T. gondii ME49Luc in IFN-y HeLa, stronger effect = lower value, -100% = high-dose IFN-γ control wells; at 19.5 µM unless noted
Work on `Cc1nc(OCC(=O)Nc2cccc(C(F)(F)F)c2)c2ccccc2n1` yielded a max activity of -11.8% [at 2.6 µM].
With `CCOc1ccc(N(Cc2nc(-c3cccc(Cl)c3)oc2C)S(=O)(=O)c2cccs2)cc1` the max activity was 19.9%.
Molecule `Cc1cccc(-c2nc(CN(c3ccccc3)S(=O)(=O)c3cccs3)c(C)o2)c1` has a max activity of -12.1% [at 1.35 µM].
Molecule `Cc1ccc(N(Cc2nc(-c3cccc(C)c3)oc2C)S(=O)(=O)c2cccs2)cc1` has a max activity of -8.42% [at 0.16 µM].
`COc1ccc(-c2nc(N3CCCc4ccccc43)c3ccccc3n2)cc1` showed a max activity of 23.2% [at 10 µM].
`O=C(NCCc1ccccc1)Nc1ccc(-c2nc(-c3ccccc3)co2)cc1` showed a max activity of 87.9%.
With `O=C(CC1Nc2c3ccccc3nc(=S)n2C1=O)NCc1cccc(Cl)c1` (stereo not drawn) the max activity was -20.4% [at 2.6 µM].
`COc1ccc(-c2nc(N3CCN(c4ccccn4)CC3)c3ccccc3n2)cc1` gave a max activity of -11.1% [at 0.35 µM].
For `COCC#Cc1ccc([C@H]2[C@H](CO)N3CCCCN(C(=O)NC4CCCC4)C[C@@H]23)cc1`, the max activity was 30.1%.
`Cc1ccc(Nc2nc(N)nc(CN3CCc4ccccc4C3)n2)cc1` showed a max activity of 19.9% [at 5 µM].
`CCc1nc(OCC(=O)Nc2cc(F)ccc2F)c2ccccc2n1` showed a max activity of 14.2%.
With `COCCn1cc2c(n1)C(CNC(=O)CS(C)(=O)=O)OCC2` (stereo not drawn) the max activity was 15.6%.
Molecule `Cc1ccc(C)c(N2CCN(C(=O)c3ccc(-n4nc(C(F)(F)F)c5c4CCCC5)cc3)CC2)c1` has a max activity of -23.2%.
With `O=C(NCc1cccc(Cl)c1)c1ccc(-n2nc(C(F)(F)F)c3c2CCCC3)cc1` the max activity was -5.33% [at 0.68 µM].
`O=C(c1ccc(Cn2cncn2)cc1)N1CCC(N2CCCCC2)CC1` gave a max activity of 4.24% [at 10 µM].
`CCc1nc(-c2ccc(C(=O)N3CCC4(CC3)OCCO4)cc2)cs1` gave a max activity of 5.55%.
Work on `Cc1noc(C)c1C1CCCN1C(=O)Cn1nc(C(F)(F)F)c2c1CCCC2` (stereo not drawn) yielded a max activity of -14% [at 0.35 µM].
`Cc1nc(-c2cccc(-c3noc(C(=O)N4CCC5(CC4)OCCO5)n3)c2)cs1` showed a max activity of 13.7% [at 2.6 µM].
`COc1ccc(-c2nc(N3CCN(c4cccc(C(F)(F)F)c4)CC3)c3ccccc3n2)cc1` showed a max activity of 13.5% [at 5 µM].
In the case of `COc1ccc(-n2ncc3c(Nc4ccc(C)cc4)ncnc32)cc1`, the max activity is reported as 28.3% [at 0.68 µM].
In the case of `Cc1oc(-c2cccc(Cl)c2)nc1CN1CCN(C(=O)NC2CCCC2)CC1`, the max activity is reported as 17.3% [at 10 µM].
For `Cc1ccc(-c2nc(CN3CCN(C(=O)NC4CCCCC4)CC3)c(C)o2)cc1`, the max activity was 6.38% [at 5 µM].
`CCOc1ccc(-c2nc(CN3CCN(C(=O)NC4CCCCC4)CC3)c(C)o2)cc1` gave a max activity of -13.3% [at 0.16 µM].
Work on `COc1ccc(CN2CCc3nc(SCc4nc(-c5cccc(C)c5)oc4C)[nH]c(=O)c3C2)cc1` yielded a max activity of -7.54% [at 2.6 µM].
In the case of `O=C(CN1CCC2(CC1)N=C(c1ccc(Cl)cc1)C(=O)N2)Nc1ccc2c(c1)OCO2`, the max activity is reported as -13.7% [at 1.35 µM].
Molecule `Cc1ccc(C)c(-c2coc(-c3ccc(NC(=O)Nc4ccc(F)cc4)cc3)n2)c1` has a max activity of -5.84% [at 0.35 µM].
With `COc1cccc(CNC(=O)Nc2ccc(-c3nc(-c4cc(C)ccc4C)co3)cc2)c1` the max activity was 7.66% [at 0.16 µM].
`CCc1ccc(NC(=O)Nc2ccc(-c3nc(-c4ccccc4)co3)cc2)cc1` gave a max activity of 8.96%.
Work on `CCc1cccc(Nc2nc(-c3ccc(OC)cc3)nc3ccccc23)c1` yielded a max activity of 18.8% [at 0.35 µM].
For `Cc1cccc(-c2nc(Cn3c(=O)c4c(C)cc(C)nc4n(-c4ccccc4)c3=O)c(C)o2)c1`, the max activity was -12.2% [at 0.35 µM].
With `COc1ccc(NC(=O)Nc2ccc(-c3nc(-c4ccc(C)cc4C)co3)cc2)cc1OC` the max activity was 23.8%.
Work on `Cc1ccccc1-c1nc(CN2CCN(C(=O)Nc3ccccc3C(F)(F)F)CC2)c(C)o1` yielded a max activity of 9.13% [at 0.16 µM].
Molecule `CCOc1ccc(-c2nc(CN(c3ccc(OCC)cc3)S(=O)(=O)c3cccs3)c(C)o2)cc1` has a max activity of 4%.
Molecule `Cc1oc(-c2ccc(OC(C)C)cc2)nc1CN(c1ccccc1)S(=O)(=O)c1cccs1` has a max activity of 21%.
For `COc1ccc(-c2nc(CN(c3ccc(C)cc3)S(=O)(=O)c3cccs3)c(C)o2)cc1`, the max activity was -6.38% [at 0.16 µM].
For `COc1ccc(N(Cc2nc(-c3ccc(OC(C)C)cc3)oc2C)S(=O)(=O)c2cccs2)cc1`, the max activity was -11.1% [at 0.35 µM].
Molecule `COc1ccc(N(Cc2nc(-c3ccc(C)cc3)oc2C)S(=O)(=O)c2cccs2)cc1` has a max activity of 9.59% [at 0.35 µM].
`CCOc1ccc(N(Cc2nc(-c3cccc(C)c3)oc2C)S(=O)(=O)c2cccs2)cc1` showed a max activity of 11.4% [at 10 µM].
Work on `CC(C)NC(=O)CC1Nc2c3ccccc3nc(=S)n2C1=O` (stereo not drawn) yielded a max activity of 98.4%.
Molecule `COc1ccc(C(=O)/C=C/c2cc(C(=O)O)cc3c2OCOC3)c(O)c1` has a max activity of 24.8% [at 10 µM].
`CCn1cc(CN2CCCC2c2cc(C(C)C)on2)c2cc(OC)ccc21` (stereo not drawn) showed a max activity of 7.79% [at 2.6 µM].
`Cc1cccc(-c2nc(Cn3nnc(-c4nc(-c5cccc(Cl)c5)no4)c3C)c(C)o2)c1` showed a max activity of 8.17% [at 2.6 µM].
With `O=C(C1CCC1)N1CC[C@H]2CN(Cc3cccc(Cl)c3)S(=O)(=O)[C@@H]2CC1` the max activity was -9.19%.
`CCCc1ccc(S(=O)(=O)N2CCc3nc(-c4ccc(OC)cc4)sc3C2)cc1` gave a max activity of 13.1% [at 0.16 µM].
In the case of `O=C(Cc1ccccc1Cl)Nc1ccc(-c2nc(-c3ccccc3)co2)cc1`, the max activity is reported as 20.3% [at 2.6 µM].
With `COc1ccccc1-c1nc(C)c(-c2ccc(SCc3ccc(F)cc3)nn2)s1` the max activity was 7.01% [at 0.35 µM].
Molecule `Cc1cnc(N2CCC3(CCC(CC(=O)N4CC=CC4)CC3)CC2)nc1` has a max activity of 19.8% [at 10 µM].
With `Cc1cnc(N2CCC3(CCN(CC4CC4)C3=O)CC2)nc1` the max activity was 44%.
